{"source": "PubChem BioAssay AID720535", "about": "(National Center for Advancing Translational Sciences (NCATS), 2013)", "note": "Screen size: about 1,600 compounds; about 420 (26%) were called active. Inconclusive results (about 40%) are left out. The call rests on the fitted dose curve; in most records, active means well fitted inhibition curve with a large enough effect; inconclusive means small, poorly fitted or top-dose-only effect; inactive means flat fitted curve, though single readings scatter. Shown is part of a subset that was picked to be rich in actives. Where a call stands in place of a potency, no number is given. Potency means the concentration at half of the fitted maximal effect."}
{"experiment": "qHTS for Inhibitors of TGF-b: Cytotox Counterscreen for Cherry Picks; further: nearly all actives have a fitted effect of over 70% in size", "settings": "HepG2 CAGA-GFP viability, ATP luminescence, 18 h, cells stimulated with TGF-beta, 500 pg/mL; series mostly up to 46.1 µM", "source_text": "TGF-b is a main component in the TGF-b signaling pathway which plays diverse roles in cellular and development pathways. TGF-b is mediated by transcription factors called \"Smads\". Although the Smad-dependent pathway is the primary canonical TGF-b signaling mode, TGF-b1 can also activate alternative signaling pathways, including those involving MAPK (ERK, JNK and p38). This interaction may mediate or enhance Smad-dependent responses, or can exert Smad-independent effects. The complexity of this signaling cascade allows the TGF-b superfamily to perform unique, overlapping or redundant functions. We believe that targeting the TGF-beta pathway at the Smad-transcription factor level may eliminate the consequences of disrupting the entire pathway and offer specificity without affecting other signaling pathways. Smad3 is the primary transducer of TGF-b's signals and Smad3 regulates many functions attributed to TGF-b signaling. We hypothesize that Smad3 inhibitors will selectively eliminate Smad3-specific TGF-beta signals without undesired off-target effects. We aim to identify Smad3-small molecule antagonists using a quantitative high throughput screening (qHTS) approach. A high-throughput assay was developed to screen the NIH Molecular Libraries Small Molecule Repository (MLSMR). This is a cell based assay, where TGF-b is tagged with GFP. This is a counterscreen that evaluates the cytotoxicity of the compounds that were identified as hits in the primary cell-based screen (AID 588855). MH087449NIH Chemical Genomics Center [NCGC] NIH Molecular Libraries Probe Centers Network [MLPCN] MLPCN Grant: MH087449 Assay Submitter (PI): Sushil Rane, National Institute of Diabetes and Kidney Diseases\nSuspensions of trypsinized HEPG2 CAGA-GFP cells were dispensed into white, tissue culture-treated, solid 1536-well plates at 5uL/well (1000 cells/well final concentration) in DMEM medium supplemented with 1% FBS. Plates were incubated at 37 degrees C for 2 hours, after which 23 nL of compounds or DMSO were delivered to each well using a pin tool. One uL of recombinant TGF-beta in DMEM (1% FBS) was then dispensed (500 pg/mL final concentration), and plates were incubated at 37 degrees C for 18 hours. Two uL of CellTiter Glo (Promega), a luminescence-based viability reagent, was dispensed, followed by a 10 minute room temperature incubation. The plates were then measured on a PerkinElmer ViewLux plate reader for luminescence (clear filter) using a 5 second exposure. The %Activity was determined from the corrected luminescence values. Wells containing media only (no cells) were used to normalize %Activity of identified toxic compounds; media-only wells corresponded to 100%Activity (complete cell-killing), while DMSO-dosed cell controls were used to normalize 0%Activity (no toxicity). Concentration-response curves were fitted to the signals arising from the resulting luminescence. The concentration-effect curves were then classified based on curve quality (r2), response magnitude and degree of measured activity, and compounds were subsequently categorized based on their curve class."}
{"smiles": "O=C(NC1=CC(=O)c2ccccc2C1=O)c1ccccc1", "Potency": "8.2 µM (active)"}
{"smiles": "CC(=O)c1cccc(-c2cnc3c(NC=O)cc(-c4ccc(N(C)C)cc4)cn23)c1", "Potency": "inactive"}
{"smiles": "CC[C@H]1CN2CCc3cc(OC)c(OC)cc3[C@@H]2C[C@@H]1C[C@H]1NCCc2cc(OC)c(OC)cc21", "Potency": "3.66 µM (active)"}
{"smiles": "O=C(Nc1ccc(Cl)cc1)Nc1nnc(/C=C/c2ccccc2)s1", "Potency": "inactive"}
{"smiles": "Clc1ccc2c(c1)C1=C(C(c3ccncc3)O2)C(c2ccc(Br)cc2)n2ncnc2N1", "note": "(centres undefined)", "Potency": "inactive"}
{"smiles": "COc1cccc2sc(N(CCCN(C)C)C(=O)CCS(=O)(=O)c3ccccc3)nc12", "Potency": "13 µM (active)"}
{"smiles": "Cc1ccnc(NC(=O)C2CCN(S(=O)(=O)c3c(C)c(C)cc(C)c3C)CC2)c1", "Potency": "11.6 µM (active)"}
{"smiles": "CC1CCc2c(nc3ncnn3c2Nc2ccc(OC(F)(F)F)cc2)C1", "note": "(centres undefined)", "Potency": "inactive"}
{"smiles": "CN(C)c1nc(=Nc2cccc(Cl)c2)ss1", "Potency": "inactive"}
{"smiles": "CCCc1cc(-c2n[nH]c(=S)n2CC)c2ccccc2n1", "Potency": "inactive"}
{"smiles": "COc1cc(NC(=O)c2ccccc2NS(=O)(=O)c2ccc(Cl)s2)cc(OC)c1", "Potency": "8.2 µM (active)"}
{"smiles": "O=c1[nH]c(CCl)nc2cc(-c3ccc(Cl)cc3)sc12", "Potency": "23.1 µM (active)"}
{"smiles": "O=C(/C(=C/c1cccc(Cl)c1)c1nc2ccccc2[nH]1)c1ccccc1", "Potency": "6.51 µM (active)"}
{"smiles": "Cc1ccc(C)c(S(=O)(=O)N2CCN(CC(=O)Nc3ccc([N+](=O)[O-])cc3)CC2)c1", "Potency": "inactive"}
{"smiles": "Cc1cc(C)cc(N(CC(=O)N2CC=C(c3ccccc3)CC2)S(=O)(=O)c2c(C)noc2C)c1", "Potency": "inactive"}
{"smiles": "CN(C)CCNC(=O)c1ccc(Cl)c2cc3ccccc3nc12", "Potency": "2.59 µM (active)"}
{"smiles": "CCOC(=O)C1=C(N)N(c2ccc(C)cc2)C2=C(C(=O)CCC2)C1c1cccs1", "note": "(centres undefined)", "Potency": "inactive"}
{"smiles": "c1ccc2cc3c(NCCN4CCOCC4)ccnc3cc2c1", "Potency": "18.4 µM (active)"}
{"smiles": "O=C(Nc1nnc(S(=O)(=O)N2CCCCCC2)s1)c1cccc(Br)c1", "Potency": "7.31 µM (active)"}
{"smiles": "COc1ccc(-c2onc(C)c2-c2ccc3c(c2)OCCO3)c(O)c1", "Potency": "inactive"}
{"smiles": "Cc1cccc(CS(=O)(=O)c2ncc(Cl)c(C(=O)Nc3ccc(F)cc3)n2)c1", "Potency": "10.3 µM (active)"}
{"smiles": "Cc1ccc(CN2CC(N3CCC(Cc4ccccc4)CC3)CS2(=O)=O)cc1", "note": "(centres undefined)", "Potency": "inactive"}
{"smiles": "COc1ccc2nc(N3CCN(C(=O)c4ccc([N+](=O)[O-])o4)CC3)sc2c1", "Potency": "23.1 µM (active)"}
{"smiles": "Cc1cccc2sc(N(CCCN(C)C)C(=O)CCS(=O)(=O)c3ccccc3)nc12", "Potency": "18.4 µM (active)"}
{"smiles": "COc1cc(NC(=O)c2[nH]cnc2C(N)=O)cc(C(=O)Nc2cccc(C(F)(F)F)c2)c1", "Potency": "20.6 µM (active)"}
{"smiles": "COc1ccc(C)cc1S(=O)(=O)N1CCN(S(=O)(=O)c2cc(C(=O)O)ccc2C)CC1", "Potency": "inactive"}
{"smiles": "FC(F)(F)c1ccccc1Cc1c(-c2ccccc2)nc2c3ccccc3ccn12", "Potency": "inactive"}
{"smiles": "CN(C(=O)c1cccc(NC(=O)Cc2cccc([N+](=O)[O-])c2)c1)C1CCCCC1", "Potency": "inactive"}
{"smiles": "Cc1ccc(S(=O)(=O)Nc2nc3ccccc3nc2N2CCc3ccccc3C2)cc1", "Potency": "inactive"}
{"smiles": "CN(c1ccccc1)S(=O)(=O)c1ccc(C(=O)N2CCN(c3ccccc3Cl)CC2)cc1", "Potency": "inactive"}
{"smiles": "COC(=O)COc1cccc2c(=O)n(CC(=O)NCc3ccccc3)ccc12", "Potency": "inactive"}
{"smiles": "Fc1cc(F)c2nc(Nc3nc4c(F)cccc4s3)sc2c1", "Potency": "inactive"}
{"smiles": "Cc1cccc(NC(=O)c2nc(S(=O)(=O)Cc3ccccc3)ncc2Cl)c1", "Potency": "4.61 µM (active)"}
{"smiles": "COc1cccc(CNc2nc(NCc3ccccc3OC)nc3ccsc23)c1", "Potency": "16.4 µM (active)"}
{"smiles": "OCCCNc1nccc(-c2cc(Nc3cccc(Cl)c3)ncn2)n1", "Potency": "0.651 µM (active)"}
{"smiles": "COc1ccc(CC(=O)Nc2ccccc2NC(=O)c2ccco2)cc1OC", "Potency": "inactive"}
{"smiles": "Cn1c(=O)n(C)c2cc(S(=O)(=O)N3CCCc4ccccc43)ccc21", "Potency": "inactive"}
{"smiles": "Cc1ccc(S(=O)(=O)Nc2ccc3c(c2)C(=O)N([C@H](C)CO)C[C@@H](C)[C@@H](CN(C)C(=O)Nc2cccc4ccccc24)O3)cc1", "Potency": "inactive"}
{"smiles": "COc1cc(CC(=O)Nc2nc(-c3ccc(F)c(F)c3)cs2)cc(OC)c1OC", "Potency": "9.2 µM (active)"}
